In PubChem BioAssay AID1159580 (chemical genetic matrix, 2015):
Out of some 5,500 compounds screened, about 2,000 (36%) were called active. Another 18% or so got no clear call; they are omitted. No stated cut-off is given here; in the data, active means normalized growth mostly below about 0.91 (no sharp cut-off); inconclusive means no clear call, values can overlap the other calls; inactive means mostly above about 0.92. The list shows a part of the results.

Assay: chemical genetic growth profiling, strain panel (AID 1159580);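 further: tested at 20 µM; growth read once vehicle control cultures reached saturation at 30 °C; 1 = growth at the plate median or of vehicle wells; lower values mean less growth of the strain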
Conditions: growth OD

Measured: normalized growth

NC[C@H]1O[C@H](O[C@H]2[C@H](O)[C@@H](O[C@H]3O[C@H](CO)[C@@H](O)[C@H](N)[C@H]3O)[C@H](N)C[C@@H]2N)[C@H](N)C[C@@H]1O
inactive: S. cerevisiae deletion strains, locus YJR075W, strain HOC1, hits give low values 1.01 | S. cerevisiae deletion strains, locus YKL009W, strain mrt4, hits give low values 1.02 | S. cerevisiae deletion strains, locus YKL068W, hits give low values 0.998 | S. cerevisiae deletion strains, locus YKL085W, strain MDH1 (second series), hits give low values 1 | S. cerevisiae deletion strains, locus YKL085W, strain MDH1, hits give low values 1 | S. cerevisiae deletion strains, locus YKL160W, strain elf1, hits give low values 0.959 | S. cerevisiae deletion strains, locus YKL190W, strain CNB1, hits give low values 0.994 | S. cerevisiae deletion strains, locus YKR001C, strain vps1, hits give low values 0.968 | S. cerevisiae deletion strains, locus YKR026C, strain gcn3, hits give low values 1.02 | S. cerevisiae deletion strains, locus YKR091W, strain srl3, hits give low values 1.01 | S. cerevisiae deletion strains, locus YLL001W, strain dnm1, hits give low values 0.987 | S. cerevisiae deletion strains, locus YLL026W, hits give low values 1.01 | S. cerevisiae deletion strains, locus YLL041C, strain sdh2, hits give low values 1.01 | S. cerevisiae deletion strains, locus YLR027C, strain aat2, hits give low values 1 | S. cerevisiae deletion strains, locus YLR039C, strain RIC1, hits give low values 1.01 | S. cerevisiae deletion strains, locus YLR058C, strain SHM2, hits give low values 0.994 | S. cerevisiae deletion strains, locus YLR102C, strain apc9, hits give low values 1.01 | S. cerevisiae deletion strains, locus YLR113W, strain HOG1, hits give low values 0.978 | S. cerevisiae deletion strains, locus YLR221C, strain rsa3, hits give low values 0.998 | S. cerevisiae deletion strains, locus YLR258W, strain gsy2, hits give low values 1.01 | S. cerevisiae deletion strains, locus YLR262C, strain YPT6 (second series), hits give low values 0.973 | S. cerevisiae deletion strains, locus YLR262C, strain YPT6, hits give low values 1.05 | S. cerevisiae deletion strains, locus YLR268W, strain sec22, hits give low values 1.04 | S. cerevisiae deletion strains, locus YLR320W, strain mms22, hits give low values 1 | S. cerevisiae deletion strains, locus YLR330W, strain CHS5, hits give low values 1.01 | S. cerevisiae deletion strains, locus YLR342W, strain FKS1 (second series), hits give low values 1.02 | S. cerevisiae deletion strains, locus YLR342W, strain FKS1, hits give low values 1.01 | S. cerevisiae deletion strains, locus YLR357W, strain rsc2, hits give low values 0.991 | S. cerevisiae deletion strains, locus YLR370C, strain arc18, hits give low values 1.03 | S. cerevisiae deletion strains, locus YLR371W, strain rom2, hits give low values 1.02 | S. cerevisiae deletion strains, locus YLR384C, strain iki3, hits give low values 1.02 | S. cerevisiae deletion strains, locus YLR418C, strain cdc73, hits give low values 0.986 | S. cerevisiae deletion strains, locus YML016C, strain PPZ1, hits give low values 0.996 | S. cerevisiae deletion strains, locus YML032C, strain rad52, hits give low values 1.02 | S. cerevisiae deletion strains, locus YML120C, strain ndi1, hits give low values 1.01 | S. cerevisiae deletion strains, locus YML124C, strain tub3, hits give low values 1.01 | S. cerevisiae deletion strains, locus YMR058W, strain fet3, hits give low values 1 | S. cerevisiae deletion strains, locus YMR078C, strain ctf18, hits give low values 1.01 | S. cerevisiae deletion strains, locus YMR125W, strain sto1, hits give low values 1.01 | S. cerevisiae deletion strains, locus YMR129W, hits give low values 1.01 | S. cerevisiae deletion strains, locus YMR205C, strain PFK2, hits give low values 0.965 | S. cerevisiae deletion strains, locus YMR223W, strain ubp8, hits give low values 0.988 | S. cerevisiae deletion strains, locus YMR231W, strain pep5, hits give low values 0.996 | S. cerevisiae deletion strains, locus YMR307W, strain GAS1, hits give low values 1.01 | S. cerevisiae deletion strains, locus YNL067W, strain RPL9B, hits give low values 0.99 | S. cerevisiae deletion strains, locus YNL071W, strain lat1, hits give low values 1.01 | S. cerevisiae deletion strains, locus YNL128W, strain TEP1, hits give low values 0.995 | S. cerevisiae deletion strains, locus YNL153C, strain GIM3, hits give low values 0.994 | S. cerevisiae deletion strains, locus YNL183C, strain NPR1, hits give low values 0.933 | S. cerevisiae deletion strains, locus YNL209W, strain ssb2, hits give low values 1.01 | S. cerevisiae deletion strains, locus YNL233W, strain BNI4, hits give low values 1.01 | S. cerevisiae deletion strains, locus YNL248C, strain rpa49, hits give low values 0.956 | S. cerevisiae deletion strains, locus YNL250W, strain rad50, hits give low values 1.01 | S. cerevisiae deletion strains, locus YNL271C, strain bni1, hits give low values 1 | S. cerevisiae deletion strains, locus YNL298W, strain CLA4, hits give low values 0.998 | S. cerevisiae deletion strains, locus YNL307C, strain MCK1, hits give low values 1.01 | S. cerevisiae deletion strains, locus YNL322C, strain KRE1 (second series), hits give low values 1 | S. cerevisiae deletion strains, locus YNL322C, strain KRE1, hits give low values 1.01 | S. cerevisiae deletion strains, locus YNR049C, strain mso1, hits give low values 1.02 | S. cerevisiae deletion strains, locus YNR052C, strain pop2, hits give low values 1.01 | S. cerevisiae deletion strains, locus YOL006C, strain TOP1, hits give low values 1.02 | S. cerevisiae deletion strains, locus YOL012C, strain htz1 1.38 | S. cerevisiae deletion strains, locus YOL147C, strain pex11, hits give low values 1.01 | S. cerevisiae deletion strains, locus YOR001W, strain rrp6, hits give low values 1.05 | S. cerevisiae deletion strains, locus YOR061W, strain CKA2, hits give low values 1.01 | S. cerevisiae deletion strains, locus YOR069W, strain VPS5, hits give low values 1.01 | S. cerevisiae deletion strains, locus YOR070C, strain gyp1, hits give low values 1.02 | S. cerevisiae deletion strains, locus YOR080W, strain dia2, hits give low values 1.01 | S. cerevisiae deletion strains, locus YOR083W, strain WHI5, hits give low values 0.959 | S. cerevisiae deletion strains, locus YOR106W, strain vam3, hits give low values 0.964 | S. cerevisiae deletion strains, locus YOR136W, strain idh2, hits give low values 0.993 | S. cerevisiae deletion strains, locus YOR144C, strain elg1, hits give low values 1.01 | S. cerevisiae deletion strains, locus YOR184W, strain ser1, hits give low values 0.99 | S. cerevisiae deletion strains, locus YOR231W, strain MKK1, hits give low values 0.971 | S. cerevisiae deletion strains, locus YOR265W, strain rbl2, hits give low values 1.03 | S. cerevisiae deletion strains, locus YOR270C, strain vph1, hits give low values 0.943 | S. cerevisiae deletion strains, locus YOR290C, strain snf2, hits give low values 0.987 | S. cerevisiae deletion strains, locus YOR316C, strain cot1, hits give low values 1.01 | S. cerevisiae deletion strains, locus YPL051W, strain arl3, hits give low values 0.988 | S. cerevisiae deletion strains, locus YPL055C, strain LGE1, hits give low values 0.974 | S. cerevisiae deletion strains, locus YPL078C, strain atp4, hits give low values 0.959 | S. cerevisiae deletion strains, locus YPL106C, strain sse1, hits give low values 1.03 | S. cerevisiae deletion strains, locus YPL240C, strain hsp82, hits give low values 1.02 | S. cerevisiae deletion strains, locus YPL256C, strain CLN2, hits give low values 0.968 | S. cerevisiae deletion strains, locus YPR119W, strain clb2, hits give low values 1.01 | S. cerevisiae deletion strains, locus YPR141C, strain kar3, hits give low values 1.01 | S. cerevisiae deletion strains, locus YPR163C, strain tif3, hits give low values 1.02 | S. cerevisiae deletion strains, locus YPR167C, strain met16, hits give low values 1.01 | S. cerevisiae deletion strains, strain wtn01, hits give low values 1.01 | S. cerevisiae strains, strain wild type, hits give low values 0.998
